Assay outcomes: PubChem, National Center for Advancing Translational Sciences (NCATS)
PI5P4Ka inh: inhibitors of human PI5P4K alpha. actives 1.2% (n = 330,000). max response, %. PI5P4Kalpha enzyme, ADP-Glo luminescence, 60 min; hits give low values. P48426; active = max response of -50% or lower; inconclusive = between -30% and -50%; inactive = -30% or higher; note: value at the top dose of about 77 µM; % is set by controls: 0 for no effect and ±100 for the full control effect
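Enzyme plus substrate dispensed, test compounds pinned in, then ATP (5 microM final) added. After 60 min at RT, ADP-Glo reagent 1 for 45 min and reagent 2 for 30 min preceded luminescence imaging.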
G9a inh: blocks human histone lysine methyltransferase G9a. Q96KQ7. G9a H3K9 monomethylation, AlphaScreen, 2 h. Potency, µM (series often up to 102 µM), inactives show at the highest dose activity, negative = inhibition, actives largely listed as inhibitors. actives 8.8% (n = 350,000). AID 504332; note: potency is the fitted concentration of half-maximal effect; % is set by controls: 0 for no effect and ±100 for the full control effect; nearly all actives have a fitted effect of over 75% in size
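AlphaScreen read-out: biotin-H3K9 peptide (500 nM) methylation by 20 nM enzyme with 20 uM SAM, 2 h at room temperature after 15 min compound preincubation; anti-monomethyl H3K9 antibody plus donor/acceptor beads, 10 min dark.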
JMJD2A Tudor inh: inhibitors of human JMJD2A Tudor domain | O75164 | AlphaScreen JMJD2A-Tudor / H3K4me3 peptide binding | Potency, µM (titrated, usually from 114 µM), without a hit: top-dose activity change, negative = inhibition, most hits filed as inhibitors | actives 4.4% (n = 390,000) | AID 504339; note: potency is the fitted concentration of half-maximal effect; % is set by controls: 0 for no effect and ±100 for the full control effect; nearly all actives have a fitted effect of over 50% in size
BAZ2B inh: blocks human BAZ2B | actives 4.4% (n = 360,000) | AlphaScreen BAZ2B-H3K14Ac peptide displacement | Q9UIF8 | Potency, µM (doses to about 114 µM), for inactives: at the highest dose activity change, negative = inhibition, actives largely listed as inhibitors; note: potency is the fitted concentration of half-maximal effect; % is set by controls: 0 for no effect and ±100 for the full control effect; nearly all actives have a fitted effect of over 60% in size
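BAZ2B 50 nM plus b-H3(5-23)K14Ac 50 nM, PBS pH 7.4/0.01% Tween-20, 30 min RT; compound added (max 110 uM), 30 min RT; streptavidin donor/Ni-chelate acceptor beads 10 ug/mL final, 20 min dark; AlphaScreen read.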
HP1b chromo inh: blocks HP1-beta chromodomain binding to methylated histone tails | P83916 | AID 540317 | Potency, µM (series often up to 114 µM), for inactives: top-dose activity change, negative = inhibition, most hits filed as inhibitors | actives 0.56% (n = 390,000) | AlphaScreen HP1-beta / biotin-H3K9me3 peptide binding; note: potency is the fitted concentration of half-maximal effect; nearly all actives have a fitted effect of over 70% in size
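Compound inhibition of the preformed complex between 50 nM HP1-beta and 50 nM biotinylated H3K9me3 peptide was read by AlphaScreen. Buffer was PBS pH 7.4 with 0.01% Tween-20. Incubations ran 30 min at room temperature, with 10 ug/mL donor/acceptor beads.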
PLK1 PBD inh: blocks phosphopeptide binding to human PLK1 polo-box domain. Plk1 PBD binding of FITC phosphopeptide, fluorescence polarization. P53350. actives 2.8% (n = 360,000). Potency, µM, for the others: max response, negative = inhibition, hits mostly inhibitors; note: potency is the fitted concentration of half-maximal effect; series mostly up to about 57 µM; % is set by controls: 0 for no effect and ±100 for the full control effect; nearly all actives have a fitted effect of over 65% in size
* = called active by the depositor; [ ] = dose if it differs, or a comment. This is a sample that favours compounds with a hit; in the whole collection about 12% have one here. Unless noted, calls come from the whole dose curve; as a rule, active = well fitted curve in the direction sought with a large enough effect; inconclusive = small, poorly fitted or top-dose-only effect, or another doubt; inactive = no such curve, though single readings can be large; an effect the other way counts as inactive or inconclusive.

Screening COc1cccc(N2C(=O)c3ccccc3C2=O)n1 returned JMJD2A Tudor inh 6%.
O=C(NCCc1ccc(F)cc1)c1ccc(Cl)c(S(=O)(=O)N2CCOCC2)c1 was read as PI5P4Ka inh inconclusive, G9a inh 18%[2.33 µM], JMJD2A Tudor inh -23%, BAZ2B inh inconclusive, HP1b chromo inh 21% and PLK1 PBD inh -3%.
Screening CCOc1ccc(CC(=O)C2C(=O)CCCC2=O)cc1OCC returned PI5P4Ka inh -6, G9a inh 11µM*, JMJD2A Tudor inh 25µM*, BAZ2B inh inconclusive, HP1b chromo inh 45% and PLK1 PBD inh -16%.
For COCCCNC(=O)c1ccc(C(=O)NCCCOC)cc1 the results were G9a inh 5%[59 µM], JMJD2A Tudor inh 3%, HP1b chromo inh 25% and PLK1 PBD inh -2%.
For Brc1ccc(-c2ccc(/C=N/Nc3nc4ccccc4[nH]3)o2)cc1 the results were PI5P4Ka inh inconclusive, G9a inh 7%[59 µM], JMJD2A Tudor inh inconclusive, BAZ2B inh 15%, HP1b chromo inh 41% and PLK1 PBD inh -12%.
Screening C=CS(=O)(=O)c1sc(Cl)c(N2CCOCC2)c1[N+](=O)[O-] returned PI5P4Ka inh -105*, G9a inh 8.9µM*, JMJD2A Tudor inh 79µM*, BAZ2B inh inconclusive, HP1b chromo inh inconclusive and PLK1 PBD inh 0.53µM*.
For CCN(CC)C(=N)/C(C#N)=N/Nc1ccccc1 the results were PI5P4Ka inh -4, JMJD2A Tudor inh 79µM*, BAZ2B inh -15%, HP1b chromo inh inconclusive and PLK1 PBD inh 0%.
For C/C(Cn1nnc([N+](=O)[O-])n1)=N\NC(=O)c1ccc(O)cc1O the results were PI5P4Ka inh -1, G9a inh -3%[59 µM], JMJD2A Tudor inh inconclusive, BAZ2B inh 9%, HP1b chromo inh 17% and PLK1 PBD inh -10%.
For Cc1csc(SCC(=O)c2ccc(S(=O)(=O)N3CCOCC3)cc2)n1 the results were PI5P4Ka inh -12, G9a inh 28µM*, JMJD2A Tudor inh 56µM*, BAZ2B inh -7%, HP1b chromo inh -10% and PLK1 PBD inh -21%.
CN1CCCN(S(=O)(=O)c2cccc(C#N)c2)CC1 was read as PI5P4Ka inh 7, G9a inh 56µM*, JMJD2A Tudor inh -8%, BAZ2B inh -19%, HP1b chromo inh 48% and PLK1 PBD inh -6%.
For c1ccc(CCc2cn(C[C@H]3CC[C@@H]([C@@H]4CC[C@H](Cn5cc(CCc6ccccc6)nn5)O4)O3)nn2)cc1 the results were PI5P4Ka inh -2, JMJD2A Tudor inh inconclusive, BAZ2B inh 4%, HP1b chromo inh 18% and PLK1 PBD inh 27µM*.
Cc1c(N=Cc2cc3c(cc2[N+](=O)[O-])OCO3)cccc1[N+](=O)[O-] was read as PI5P4Ka inh -24, JMJD2A Tudor inh inconclusive, HP1b chromo inh -9% and PLK1 PBD inh inconclusive.
Screening COc1ccccc1CNc1ccc([N+](=O)[O-])cc1C returned PI5P4Ka inh -1, JMJD2A Tudor inh -31%[57.1 µM], BAZ2B inh inconclusive, HP1b chromo inh -20% and PLK1 PBD inh inconclusive.
CCN(Cc1ccccc1)Cc1ccc(OCc2ccccc2)cc1 was read as PI5P4Ka inh 5, JMJD2A Tudor inh 28µM*, BAZ2B inh inconclusive, HP1b chromo inh -7% and PLK1 PBD inh -2%.
`Cc1cccc(N2CCN(C(=O)c3ccc4[nH]c(C)c(C)c4c3)CC2)c1C` gave PI5P4Ka inh -3, JMJD2A Tudor inh inconclusive, HP1b chromo inh -38% and PLK1 PBD inh -5%.
`COc1ccc(C2C=C3CN(C(=O)OC(C)(C)C)S(=O)(=O)C3CC2OC(=O)c2cccc(C)c2)cc1` (stereo not given) gave JMJD2A Tudor inh -21% and HP1b chromo inh 32%.
For COc1cc(OC)cc(C(=O)Nc2ccc3nc(N4CCC(C)CC4)cc(C)c3c2)c1 the results were G9a inh -20%[59 µM], JMJD2A Tudor inh -21%, BAZ2B inh -9% and HP1b chromo inh 15%.
For CCN1CCN(C(c2ccc(SC)cc2)c2c(O)cc(C)n(CCOC)c2=O)CC1 (stereo not given) the results were G9a inh inconclusive, JMJD2A Tudor inh inconclusive, BAZ2B inh -2% and HP1b chromo inh 9%[57 µM].
`COc1ccccc1C(=O)Nc1nnc2n1CCS2` gave G9a inh 11µM*, JMJD2A Tudor inh inconclusive, BAZ2B inh -14% and HP1b chromo inh 12%[57 µM].
For O=C1CC(=O)CC(c2ccccc2)C1 the results were PI5P4Ka inh -1, G9a inh 1%, JMJD2A Tudor inh -10%, BAZ2B inh 11%, HP1b chromo inh 42% and PLK1 PBD inh -3%.
For S=C(NCc1ccco1)Nc1ccc(Oc2ccccc2)cc1 the results were PI5P4Ka inh 1, JMJD2A Tudor inh -23%, BAZ2B inh inconclusive, HP1b chromo inh inconclusive and PLK1 PBD inh 17µM*.
For CC(=C\c1ccccc1)/C=C1/SC(=S)N(CCCC(=O)O)C1=O the results were PI5P4Ka inh -18, G9a inh 40µM*, JMJD2A Tudor inh -35%, BAZ2B inh inconclusive, HP1b chromo inh -11% and PLK1 PBD inh inconclusive.
Cc1cccc(-n2cnc3cc([N+](=O)[O-])ccc32)c1 was read as PI5P4Ka inh -20, G9a inh 11µM*, JMJD2A Tudor inh -21%, BAZ2B inh inconclusive, HP1b chromo inh -24% and PLK1 PBD inh 17µM*.
For CC/C(C)=C1/NC(=O)NC1=O the results were PI5P4Ka inh -4, JMJD2A Tudor inh -10%, HP1b chromo inh 4% and PLK1 PBD inh -15%.
For CS/C(=N\S(=O)(=O)c1cccs1)NC(=O)CSc1nc2ccccc2s1 the results were PI5P4Ka inh inconclusive, G9a inh inconclusive, JMJD2A Tudor inh inconclusive, BAZ2B inh inconclusive, HP1b chromo inh 40% and PLK1 PBD inh 11µM*.
O=[N+]([O-])c1ccccc1N=Nc1ccc(O)cc1 was read as PI5P4Ka inh 5, JMJD2A Tudor inh 50µM*, HP1b chromo inh inconclusive and PLK1 PBD inh 2%.
`CCOC(=O)C(=O)N1CCN(c2cc3c(cc2[N+](=O)[O-])n(C)c(=O)n3C)CC1` gave PI5P4Ka inh -1, G9a inh -5%, JMJD2A Tudor inh -7%, BAZ2B inh 50µM*, HP1b chromo inh 33% and PLK1 PBD inh -3%.
